Data from PubChem BioAssay (Tox21).
Inconclusive results are not listed. The source made the active and inactive calls. Unless noted, the call rests on the fitted dose curve; in most records, active means well fitted curve in the direction sought with a large enough effect in the repeat runs; inconclusive means weak or mixed curves; inactive means no such curve, though single readings can be large; an effect the other way counts as inactive or inconclusive.

Experiments:
[1] = target: Retinoic acid receptor RXR-alpha (Homo sapiens) (UniProt P19793); experiment: qHTS assay to identify small molecule agonists of the RXR signaling pathway (AID 1159527; calls by dose curve; further: nearly all actives have a fitted effect of over 35% in size)
Retinoic acid receptor RXR-alpha (Homo sapiens), sequence (P19793 whole entry, looked up): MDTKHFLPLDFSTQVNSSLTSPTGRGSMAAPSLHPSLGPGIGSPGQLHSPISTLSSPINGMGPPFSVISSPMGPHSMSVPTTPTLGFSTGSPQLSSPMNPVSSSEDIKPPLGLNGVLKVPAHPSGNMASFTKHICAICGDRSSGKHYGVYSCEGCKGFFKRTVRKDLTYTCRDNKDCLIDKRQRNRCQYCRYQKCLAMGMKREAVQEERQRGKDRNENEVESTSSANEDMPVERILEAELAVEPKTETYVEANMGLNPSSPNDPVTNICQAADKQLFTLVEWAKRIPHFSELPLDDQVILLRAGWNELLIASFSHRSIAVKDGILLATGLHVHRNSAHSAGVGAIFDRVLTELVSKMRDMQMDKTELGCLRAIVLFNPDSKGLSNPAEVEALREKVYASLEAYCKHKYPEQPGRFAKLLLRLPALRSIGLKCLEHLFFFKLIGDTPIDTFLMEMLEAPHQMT
Method in brief: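 qHTS of the Tox21 10K library in GeneBLAzer RXR-alpha HEK 293T cells carrying a beta-lactamase reporter […]; 16 hr treatment, 9-cis retinoic acid as agonist control, FRET read-out.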

[2] = qHTS assay to identify small molecule agonists of the RXR signaling pathway - cell viability counter screen (AID 1159529); further: series mostly up to about 77 µM; nearly all actives have a fitted effect of over 50% in size
Method in brief: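 Cell viability is measured by CellTiter-Glo luminescence, 30 min at room temperature, in wells already read for beta-lactamase. Engineered HEK 293T cells (RXR-alpha-UAS-bla) are dosed 16 hr at 37 C. Tetraoctyl ammonium bromide serves as positive control.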

[3] = qHTS assay to identify small molecule antagonists of the retinoid acid receptor (RAR) signaling pathway - cell viability counter screen (AID 1159551); further: nearly all actives have a fitted effect of over 35% in size
Method in brief: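 Cytotoxicity counter screen in C3RL4 cells: 6 h compound exposure with 1 uM retinol (final), viability from cellular ATP by luminescence.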

[4] = qHTS assay to identify small molecule antagonists of the retinoic acid receptor (RAR) signaling pathway (AID 1159552; further: nearly all actives have a fitted effect of over 50% in size)
Method in brief: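 Quantitative HTS in C3RL4 RARE-luciferase reporter cells. Compounds were added with 1 uM (final) retinol; luminescence was read after 6 hr.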

[5] = qHTS assay to identify small molecule agonists of the retinoic acid receptor (RAR) signaling pathway (AID 1159553)
Method in brief: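 Agonist activity was scored in C3RL4 cells bearing a retinoic acid response element luciferase construct. Cells were treated with compounds for 6 hr at 37 C, and luciferase signal was measured as luminescence.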

[6] = qHTS assay to identify small molecule antagonists of the estrogen related receptor (ERR) signaling pathway from Tox21 library - cell viability counter screen (AID 1224834); further: nearly all actives have a fitted effect of over 30% in size
Method in brief: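 Cytotoxicity of test substances is gauged in the same ERR cells used for the antagonist screen, after 17.5 h of compound treatment at 37 C, by CellTiter-Fluor fluorescence measured after 30 min.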

[7] = qHTS assay to identify small molecule agonists of the constitutive androstane receptor (CAR) signaling pathway - cell viability counter screen (AID 1224836); further: series mostly up to about 92 µM; nearly all actives have a fitted effect of over 45% in size
Method in brief: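 Counter screen multiplexed with the CAR reporter readout: HepG2 cells co-transfected with hCAR and the CYP2B6-2.2kb construct receive a 15-concentration compound series and 0.75 uM PK11195 (final), then CellTiter-Fluor fluorescence is read after 23 h.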

[8] = qHTS assay to identify small molecule antagonists of the constitutive androstane receptor (CAR) signaling pathway - cell viability counter screen (AID 1224837); further: series mostly up to about 92 µM; nearly all actives have a fitted effect of over 45% in size
Method in brief: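 Multiplexed cytotoxicity read-out for the CAR antagonist screen: double-stable HepG2-CYP2B6-hCAR cells co-treated with 50 nM CITCO (final) and compound over 15 concentrations, incubated 23 hr, then assessed by CellTiter-Fluor fluorescence.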

[9] = target: Nuclear receptor subfamily 1 group I member 3 (Homo sapiens) (UniProt Q14994); experiment: qHTS assay to identify small molecule antagonists of the constitutive androstane receptor (CAR) signaling pathway (AID 1224838); further: nearly all actives have a fitted effect of over 40% in size
Nuclear receptor subfamily 1 group I member 3 (Homo sapiens), sequence (Q14994 whole entry, looked up): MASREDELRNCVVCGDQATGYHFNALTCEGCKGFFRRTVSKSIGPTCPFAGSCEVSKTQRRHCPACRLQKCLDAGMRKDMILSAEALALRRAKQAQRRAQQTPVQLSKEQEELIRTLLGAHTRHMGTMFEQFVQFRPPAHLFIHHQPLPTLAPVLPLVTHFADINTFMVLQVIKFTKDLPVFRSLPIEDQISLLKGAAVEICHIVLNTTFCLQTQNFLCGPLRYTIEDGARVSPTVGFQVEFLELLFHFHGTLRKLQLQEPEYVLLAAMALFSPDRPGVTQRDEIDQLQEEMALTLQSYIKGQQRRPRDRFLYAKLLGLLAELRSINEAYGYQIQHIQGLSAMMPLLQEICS
Method in brief: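 Compounds were titrated across 15 concentrations onto HepG2 cells double-stably expressing hCAR and a CYP2B6-2.2kb reporter, together with 50 nM CITCO (final). After 24 h at 37 C, luciferase activity was measured by luminescence.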

[10] = target: Nuclear receptor subfamily 1 group I member 3 (Homo sapiens) (UniProt Q14994); experiment: qHTS assay to identify small molecule agonists of the constitutive androstane receptor (CAR) signaling pathway (AID 1224839); further: series mostly up to about 92 µM; nearly all actives have a fitted effect of over 15% in size
Method in brief: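 A 15-concentration quantitative screen uses HepG2 cells co-transfected stably with human CAR and CYP2B6-2.2kb reporter. Treatment lasts 24 h with 0.75 uM PK11195 final present; ONE-Glo luminescence is the signal.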

[11] = qHTS assay to identify small molecule antagonists of the estrogen related receptor signaling pathway with the pleiotropic PPARgamma coactivator (PGC) from Tox21 10K library - cell viability counter screen (AID 1224840; active means well fitted cell-killing curve with a large enough effect in the repeat runs, not every such curve was filed as active; further: nearly all actives have a fitted effect of over 40% in size)
Method in brief: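 Step one, plate 2,000 PGC/ERR cells per well; step two, incubate 6 h at 37 C/5% CO2; step three, pin-transfer compounds; step four, incubate 17.5 h; step five, add CellTiter-Fluor and read fluorescence after 30 min.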

[12] = qHTS assay to identify small molecule antagonists of the estrogen related receptor signaling pathway with the pleiotropic PPARgamma coactivator (PGC) from Tox21 10K library (AID 1224841; call rule not given here; further: series mostly up to about 92 µM; actives are mostly falling curves and most rising ones were filed inactive; nearly all actives have a fitted effect of over 50% in size)
Method in brief: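 Antagonism in this quantitative HTS is taken from loss of luciferase signal in PGC/ERR cells. Cells (2,000/well) are treated with compounds in DMSO after a 6 h settling period and read by One-Glo luminescence after 18 h.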

[13] = qHTS assay to identify small molecule agonists of the estrogen related receptor signaling pathway with the pleiotropic PPARgamma coactivator (PGC) from Tox21 10K library (AID 1224842); further: nearly all actives have a fitted effect of over 15% in size
Method in brief: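 PGC/ERR reporter cells (NTP line) were seeded 2,000 per well, rested 6 h at 37 C/5% CO2, then pin-dosed with compounds in DMSO for 18 h at 37 C; luciferase read by One-Glo luminescence after 30 min at room temperature.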

[14] = target: Thyrotropin receptor (Homo sapiens) (UniProt P16473); experiment: qHTS assay to identify small molecule agonists of the thyroid stimulating hormone receptor (TSHR) signaling pathway (AID 1224843; calls by dose curve; further: nearly all actives have a fitted effect of over 45% in size)
Thyrotropin receptor (Homo sapiens), sequence (P16473 whole entry, looked up): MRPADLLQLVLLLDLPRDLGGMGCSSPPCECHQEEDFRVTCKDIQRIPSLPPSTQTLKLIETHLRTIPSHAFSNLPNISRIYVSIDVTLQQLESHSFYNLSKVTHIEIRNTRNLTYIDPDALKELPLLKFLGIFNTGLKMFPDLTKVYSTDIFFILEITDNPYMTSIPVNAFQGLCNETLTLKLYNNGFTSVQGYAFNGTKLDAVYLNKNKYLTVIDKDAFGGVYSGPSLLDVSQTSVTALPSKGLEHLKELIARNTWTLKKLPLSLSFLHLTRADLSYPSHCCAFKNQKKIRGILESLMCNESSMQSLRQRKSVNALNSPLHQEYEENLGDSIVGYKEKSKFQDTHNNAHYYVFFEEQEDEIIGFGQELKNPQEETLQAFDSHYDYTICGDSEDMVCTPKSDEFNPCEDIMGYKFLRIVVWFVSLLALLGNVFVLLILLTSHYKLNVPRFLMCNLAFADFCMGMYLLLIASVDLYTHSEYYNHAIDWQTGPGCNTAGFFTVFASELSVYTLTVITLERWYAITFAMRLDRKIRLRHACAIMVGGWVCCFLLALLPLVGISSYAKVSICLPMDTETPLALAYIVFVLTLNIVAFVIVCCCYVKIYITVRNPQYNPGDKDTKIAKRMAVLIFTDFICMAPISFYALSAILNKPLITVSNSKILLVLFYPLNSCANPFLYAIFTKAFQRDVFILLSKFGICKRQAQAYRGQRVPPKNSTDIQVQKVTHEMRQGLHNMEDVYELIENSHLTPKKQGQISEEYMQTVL
Method in brief: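 Cell line HEK293 with TSHR; density 800/well. Exposure 30 min RT. Readout HTRF cAMP (cAMP-d2/anti-cAMP-cryptate), 1 h RT before reading.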

[15] = qHTS assay to identify small molecule antagonists of the estrogen related receptor (ERR) signaling pathway - cell viability counter screen (AID 1224818);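 further: series mostly up to about 46 µM; viability measured after 17.5 h of compound exposure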
Method in brief: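 Cells carrying the ERR pathway reporter were seeded and incubated for 6 hours before compound addition. After a 17.5-hour exposure at 37 C, live-cell protease activity was measured by CellTiter-Fluor fluorescence following 30 minutes of incubation.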

[16] = qHTS assay to identify small molecule agonists of the estrogen related receptor (ERR) signaling pathway (AID 1224820)
Method in brief: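 Cells: ERR line from NTP, 2,000/well. Pre-incubation 6 h, 37 C/5% CO2. Compound (DMSO) pin transfer, 18 h 37 C. One-Glo, 30 min RT, luminescence.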

[17] = system: estrogen-related receptor alpha (ERRalpha) with PGC-1alpha coactivator, human; experiment: qHTS assay to identify small molecule antagonists of the estrogen related receptor signaling pathway with the pleiotropic PPARgamma coactivator (PGC) (AID 1224821; calls by dose curve;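 further: series mostly up to about 46 µM; lower luminescence signal means antagonism of PGC/ERR signalling; nearly all actives have a fitted effect of over 50% in size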)
Method in brief: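 Luminescent read-out (One-Glo, 30 min at room temperature) following 18 h treatment of PGC/ERR cells at 37 C with compounds delivered in DMSO. Cells had settled 6 h at 37 C/5% CO2 before dosing.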

[18] = qHTS assay to identify small molecule antagonists of the estrogen related receptor signaling pathway with the pleiotropic PPARgamma coactivator (PGC) cell viability counter screen (AID 1224822;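 further: series mostly up to about 46 µM; viability read after 17.5 h compound exposure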)
Method in brief: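 Seed PGC/ERR cells (2,000/well); incubate 6 h at 37 C/5% CO2; pin-transfer compounds in DMSO; incubate 17.5 h at 37 C; add CellTiter-Fluor; after 30 min read fluorescence.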

[19] = qHTS assay to identify small molecule agonists of the estrogen related receptor signaling pathway with the pleiotropic PPARgamma coactivator (PGC) (AID 1224823)
Method in brief: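 Steps: plate PGC/ERR cells at 2,000 cells/well; incubate 6 h, 37 C/5% CO2; pin-transfer compounds (DMSO); incubate 18 h, 37 C; add One-Glo; 30 min RT; read luminescence.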

[20] = target: Luciferin 4-monooxygenase (Photinus pyralis) (UniProt P08659); experiment: qHTS assay to identify small molecule inhibitors of firefly luciferase (AID 1224835); further: series mostly up to about 120 µM; nearly all actives have a fitted effect of over 25% in size
Luciferin 4-monooxygenase (Photinus pyralis), sequence (P08659 whole entry, looked up): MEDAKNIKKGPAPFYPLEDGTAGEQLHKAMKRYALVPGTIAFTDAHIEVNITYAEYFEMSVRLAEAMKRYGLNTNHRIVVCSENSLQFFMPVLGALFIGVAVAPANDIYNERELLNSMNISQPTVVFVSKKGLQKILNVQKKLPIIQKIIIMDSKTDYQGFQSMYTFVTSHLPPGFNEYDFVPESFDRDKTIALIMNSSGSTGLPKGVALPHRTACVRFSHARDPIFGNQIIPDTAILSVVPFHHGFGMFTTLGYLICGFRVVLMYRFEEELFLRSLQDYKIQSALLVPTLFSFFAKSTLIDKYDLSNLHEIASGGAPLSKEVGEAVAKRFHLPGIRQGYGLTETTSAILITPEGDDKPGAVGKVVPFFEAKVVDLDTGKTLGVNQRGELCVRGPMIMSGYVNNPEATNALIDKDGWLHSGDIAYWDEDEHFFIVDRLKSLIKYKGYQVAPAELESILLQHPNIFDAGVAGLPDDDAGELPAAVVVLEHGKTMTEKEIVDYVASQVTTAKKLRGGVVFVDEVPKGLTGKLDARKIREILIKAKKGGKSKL
Method in brief: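 Quantitative HTS format; KM concentrations of both substrates. Purified P. pyralis FLuc activity quantified from luminescence images.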
On the % scale 0 is the no-effect control and ±100 the full control effect.

O=C(c1ccccc1)C1CCCCC1
inactive: Potency [1] | Potency [2] | outcome [3] | Potency [4] | Potency [5] | Potency [6] | Potency [7] | Potency [8] | Potency [9] | Potency [10] | Potency [11] | Potency [12] | outcome [13] | Potency [14]

O=C(O)CN(CCOCCOCCN(CC(=O)O)CC(=O)O)CC(=O)O
inactive: activation [1] 10% [at 0.29 µM] | activity change, negative = cytotoxicity [2] -0.722% [at 0.29 µM] | activity change, negative = cytotoxicity [3] 0.187% [at 0.349 µM] | activity, negative = inhibition [4] 12.3% [at 0.349 µM] | outcome [15] | outcome [16] | outcome [17] | outcome [18] | outcome [19] | viability change, negative = cytotoxic [6] 1.46% [at 0.349 µM] | viability change, negative = cytotoxic [7] -0.739% [at 0.349 µM] | activity change, negative = cytotoxicity [8] 4% [at 0.349 µM] | viability change, negative = cytotoxic [11] -9.4% [at 0.349 µM] | activity, negative = inhibition [12] 5.6% [at 0.349 µM] | activation [13] -0.694% [at 0.349 µM] | activation [14] -8.79% [at 0.349 µM]

CCC(C)S (centres undefined)
inactive: activation [1] 0.574% [at 2.71 µM] | activity change, negative = cytotoxicity [2] 0.658% [at 2.72 µM] | activity change, negative = cytotoxicity [3] 1.76% [at 3.27 µM] | activity, negative = inhibition [4] -4.13% [at 3.27 µM] | activation [5] 1.68% [at 3.75 µM] | viability change, negative = cytotoxic [6] 1.27% [at 3.27 µM] | viability change, negative = cytotoxic [7] 6.36% [at 3.27 µM] | activity change, negative = cytotoxicity [8] 4.49% [at 3.26 µM] | activity, negative = inhibition [9] -7.32% [at 3.26 µM] | activation [10] 0.262% [at 3.27 µM] | viability change, negative = cytotoxic [11] 2.53% [at 3.27 µM] | activity, negative = inhibition [12] 1.33% [at 3.27 µM] | activation [13] 0.822% [at 3.27 µM] | activation [14] -2.63% [at 3.27 µM]

NC(=O)Nc1ccccc1
inactive: Potency [1] | Potency [2] | outcome [3] | Potency [4] | Potency [5] | Potency [6] | Potency [20] | Potency [7] | Potency [8] | Potency [9] | Potency [10] | Potency [11] | Potency [12] | outcome [13] | Potency [14]

O=C1CC2CC1C1CCCC21 (centres undefined)
inactive: Potency [1] | Potency [2] | outcome [3] | Potency [4] | Potency [5] | Potency [6] | Potency [20] | Potency [7] | Potency [8] | Potency [9] | Potency [10] | Potency [11] | Potency [12] | outcome [13] | Potency [14]

CCn1nc(C(=O)O)c(=O)c2cc3c(cc21)OCO3
inactive: Potency [1] | Potency [2] | outcome [3] | Potency [4] | outcome [15] | outcome [16] | outcome [17] | outcome [18] | outcome [19] | Potency [6] | Potency [20] | Potency [7] | Potency [8] | Potency [9] | Potency [11] | Potency [12] | outcome [13] | Potency [14]

CC1=CC(C)C(C=O)CC1 (centres undefined)
inactive: Potency [1] | Potency [2] | outcome [3] | Potency [4] | Potency [5] | Potency [6] | Potency [7] | Potency [8] | Potency [9] | Potency [10] | Potency [11] | Potency [12] | outcome [13] | Potency [14]

C[C@@H]1CCN(C(=O)[C@H](CCCN=C(N)N)NS(=O)(=O)c2cccc3c2NC[C@H](C)C3)[C@@H](C(=O)O)C1
inactive: Potency [1] | Potency [2] | outcome [3] | Potency [4] | Potency [5] | Potency [6] | Potency [7] | Potency [8] | Potency [9] | Potency [10] | Potency [11] | Potency [12] | outcome [13] | Potency [14]

CCOC(C)(C)C
inactive: Potency [1] | Potency [2] | outcome [3] | Potency [4] | Potency [5] | Potency [6] | Potency [7] | Potency [8] | Potency [9] | Potency [10] | Potency [11] | Potency [12] | outcome [13] | Potency [14]

C/C=C(\C)C#N
inactive: Potency [1] | Potency [2] | outcome [3] | Potency [4] | Potency [5] | Potency [6] | Potency [20] | Potency [7] | Potency [8] | Potency [9] | Potency [10] | Potency [11] | Potency [12] | outcome [13] | Potency [14]

CCN1CCC[C@H]1CNC(=O)c1cc(S(N)(=O)=O)ccc1OC
inactive: Potency [1] | Potency [2] | outcome [3] | Potency [4] | outcome [15] | outcome [18] | Potency [6] | Potency [20] | Potency [7] | Potency [8] | Potency [9] | Potency [10] | Potency [11] | Potency [14]

NS(=O)(=O)c1cc2c(cc1Cl)NC(C1CC3C=CC1C3)NS2(=O)=O (centres undefined)
inactive: Potency [1] | Potency [2] | outcome [3] | Potency [4] | outcome [15] | outcome [18] | Potency [6] | Potency [7] | Potency [8] | Potency [9] | Potency [10] | Potency [11]

CC(=O)Nc1ccc(S(N)(=O)=O)cc1
inactive: Potency [1] | Potency [2] | outcome [3] | Potency [4] | Potency [5] | Potency [6] | Potency [7] | Potency [8] | Potency [9] | Potency [10] | Potency [11] | Potency [12] | outcome [13] | Potency [14]
